From PubChem BioAssay (NCATS)
Inconclusive results are not listed. A call without a number means that no potency is given here. Unmarked numbers belong to inactive results. Active and inactive are the calls of the source. Calls follow the shape of the dose curve; as a rule, active = well fitted curve in the direction sought with a large enough effect; inconclusive = small, poorly fitted or top-dose-only effect, or another doubt; inactive = no such curve, though single readings can be large; an effect the other way counts as inactive or inconclusive.

Legend:
HACAT = assay: qHTS assay to identify novel small-molecules to repurpose for Merkel cell carcinoma treatment (AID 1296009); settings: MCC and control cell lines, CellTiter-Glo viability, 72 h; at 44.8 µM (top of the series) unless noted; also: nearly all actives have a fitted effect of over 60% in size; also: potency is read from the fitted curve at half-maximal effect
Method in brief: (§1)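 Cells were treated for 72 hr at 37 degree celsius with compounds in 8- or 11-point dose response. Viability was read by CellTiter-Glo luminescence, normalized to no-cell (cytotoxicity) and DMSO controls.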

MCC-13 = assay: as above; settings: MCC and control cell lines, CellTiter-Glo viability, 72 h; series mostly up to 46 µM
Method in brief: as §1

MCC-26 = assay: as above; settings: MCC and control cell lines, CellTiter-Glo viability, 72 h; series mostly up to 46 µM
Method in brief: as §1

MKL-1 = assay: as above; settings: MCC and control cell lines, CellTiter-Glo viability, 72 h; series mostly up to 46 µM
Method in brief: as §1

UISO = assay: as above; settings: MCC and control cell lines, CellTiter-Glo viability, 72 h; series mostly up to 46 µM
Method in brief: as §1

WaGa = assay: as above; settings: MCC and control cell lines, CellTiter-Glo viability, 72 h; series mostly up to 46 µM
Method in brief: as §1

C33A = assay: Primary qHTS to identify gynecologic anti-cancer compounds using libraries of approved drugs and bioactive compounds (AID 1345084); settings: Gynecologic cancer cell panel viability, ATPlite luminescence, 48 h; series mostly up to 57.5 µM; also: nearly all actives have a fitted effect of over 55% in size
Method in brief: (§2)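 Five-concentration response, 48 h; readout is ATP-driven luciferase luminescence.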

CAOV3 = assay: as above; settings: Gynecologic cancer cell panel viability, ATPlite luminescence, 48 h; series mostly up to 57.5 µM
Method in brief: as §2

CASKI = assay: as above; settings: Gynecologic cancer cell panel viability, ATPlite luminescence, 48 h; series mostly up to 57.5 µM
Method in brief: as §2

Es-2 = assay: as above; settings: Gynecologic cancer cell panel viability, ATPlite luminescence, 48 h; series mostly up to 57.5 µM
Method in brief: as §2

HeLa = assay: as above; settings: Gynecologic cancer cell panel viability, ATPlite luminescence, 48 h; series mostly up to 57.5 µM
Method in brief: as §2

Hek293T = assay: as above; settings: Gynecologic cancer cell panel viability, ATPlite luminescence, 48 h, control line for the selectivity index; series mostly up to 57.5 µM
Method in brief: as §2

JEG-3 = assay: as above; settings: Gynecologic cancer cell panel viability, ATPlite luminescence, 48 h; series mostly up to 57.5 µM
Method in brief: as §2

OV90 = assay: as above; settings: Gynecologic cancer cell panel viability, ATPlite luminescence, 48 h; series mostly up to 57.5 µM
Method in brief: as §2

PA-1 = assay: as above; settings: Gynecologic cancer cell panel viability, ATPlite luminescence, 48 h; series mostly up to 57.5 µM
Method in brief: as §2

SKOV3 = assay: as above; settings: Gynecologic cancer cell panel viability, ATPlite luminescence, 48 h; series mostly up to 57.5 µM
Method in brief: as §2

Tov-21-G = assay: as above; settings: Gynecologic cancer cell panel viability, ATPlite luminescence, 48 h; series mostly up to 57.5 µM
Method in brief: as §2

MKL-2 = assay: qHTS assay to identify novel small-molecules to repurpose for Merkel cell carcinoma treatment (AID 1296009); settings: MCC and control cell lines, CellTiter-Glo viability, 72 h; series mostly up to 46 µM; also: nearly all actives have a fitted effect of over 60% in size; also: potency is read from the fitted curve at half-maximal effect
Method in brief: as §1

NIH3T3 = assay: as above; settings: MCC and control cell lines, CellTiter-Glo viability, 72 h; at 44.8 µM (top of the series) unless noted
Method in brief: as §1

SMILES: CC(C)(C)CC(=O)OCC(=O)[C@@]1(O)CC[C@H]2[C@@H]3CCC4=CC(=O)C=C[C@]4(C)[C@H]3[C@@H](O)C[C@@]21C
- outcome (HACAT): inactive
- Potency (MCC-13): inactive
- Potency (MCC-26): inactive
- Potency (MKL-1): inactive
- Potency (UISO): inactive
- Potency (WaGa): inactive
- Potency (C33A): inactive
- Potency (CAOV3): inactive
- Potency (CASKI): inactive
- Potency (Es-2): inactive
- Potency (HeLa): inactive
- Potency (Hek293T): inactive
- Potency (JEG-3): inactive
- Potency (OV90): inactive
- Potency (PA-1): inactive
- Potency (SKOV3): inactive
- Potency (Tov-21-G): inactive

SMILES: CCOC(=O)NNc1nncc2ccccc12
- outcome (HACAT): inactive
- Potency (MCC-13): inactive
- Potency (MCC-26): inactive
- Potency (MKL-1): inactive
- Potency (MKL-2): inactive
- Potency (UISO): inactive
- Potency (WaGa): inactive
- Potency (C33A): inactive
- Potency (CAOV3): inactive
- Potency (CASKI): inactive
- Potency (Es-2): inactive
- Potency (HeLa): inactive
- Potency (Hek293T): inactive
- Potency (JEG-3): inactive
- Potency (OV90): inactive
- Potency (PA-1): inactive
- Potency (SKOV3): inactive
- Potency (Tov-21-G): inactive

SMILES: O=C(O)c1ccccc1Nc1cc(Cl)ccc1C(=O)O
- outcome (HACAT): inactive [at 17.4 µM]
- Potency (MCC-13): inactive
- Potency (MCC-26): inactive
- Potency (MKL-1): inactive
- Potency (WaGa): inactive
- Potency (C33A): inactive
- Potency (CAOV3): inactive
- Potency (CASKI): inactive
- Potency (Es-2): inactive
- Potency (HeLa): inactive
- Potency (Hek293T): inactive
- Potency (JEG-3): inactive
- Potency (PA-1): inactive
- Potency (SKOV3): inactive
- Potency (Tov-21-G): inactive

SMILES: Nc1nc2ccccc2n1Cc1ccc(F)cc1
- outcome (HACAT): inactive
- Potency (MCC-13): inactive
- Potency (MCC-26): inactive
- Potency (MKL-1): inactive
- outcome (NIH3T3): inactive
- Potency (C33A): inactive
- Potency (CAOV3): inactive
- Potency (CASKI): inactive
- Potency (Es-2): inactive
- Potency (HeLa): inactive
- Potency (JEG-3): inactive
- Potency (OV90): inactive
- Potency (PA-1): inactive
- Potency (SKOV3): inactive
- Potency (Tov-21-G): inactive

SMILES: C/C(=N/NC(=O)c1ccncc1)C(=O)O
- outcome (HACAT): inactive
- Potency (MCC-13): inactive
- Potency (MCC-26): inactive
- Potency (MKL-1): inactive
- Potency (MKL-2): inactive
- Potency (UISO): inactive
- Potency (WaGa): inactive
- Potency (C33A): inactive
- Potency (CASKI): inactive
- Potency (Es-2): inactive
- Potency (HeLa): inactive
- Potency (Hek293T): inactive
- Potency (JEG-3): inactive
- Potency (OV90): inactive
- Potency (PA-1): inactive
- Potency (SKOV3): inactive
- Potency (Tov-21-G): inactive

SMILES: N#CSCC(=O)O
- outcome (HACAT): inactive
- Potency (MCC-13): inactive
- Potency (MCC-26): inactive
- Potency (MKL-1): inactive
- outcome (NIH3T3): inactive
- Potency (UISO): inactive
- Potency (WaGa): inactive
- Potency (C33A): inactive
- Potency (CAOV3): inactive
- Potency (CASKI): inactive
- Potency (Es-2): inactive
- Potency (HeLa): inactive
- Potency (Hek293T): inactive
- Potency (JEG-3): inactive
- Potency (OV90): inactive
- Potency (PA-1): inactive
- Potency (Tov-21-G): inactive

SMILES: Cc1nc(C2CCCCC2)c(-c2ccc(S(N)(=O)=O)c(F)c2)o1
- outcome (HACAT): inactive
- Potency (MCC-13): inactive
- Potency (MCC-26): inactive
- Potency (MKL-1): inactive
- Potency (MKL-2): inactive
- Potency (UISO): inactive
- Potency (WaGa): inactive
- Potency (C33A): inactive
- Potency (CAOV3): inactive
- Potency (CASKI): inactive
- Potency (Es-2): inactive
- Potency (HeLa): inactive
- Potency (Hek293T): inactive
- Potency (JEG-3): inactive
- Potency (OV90): inactive
- Potency (PA-1): inactive
- Potency (Tov-21-G): inactive

SMILES: CCC(C(=O)NC(=O)NC(C)=O)c1ccccc1 (stereo not given)
- outcome (HACAT): inactive
- Potency (MCC-13): inactive
- Potency (MCC-26): inactive
- Potency (MKL-1): inactive
- Potency (MKL-2): inactive
- Potency (UISO): inactive
- Potency (WaGa): inactive
- Potency (C33A): inactive
- Potency (CAOV3): inactive
- Potency (CASKI): inactive
- Potency (Es-2): inactive
- Potency (HeLa): inactive
- Potency (Hek293T): inactive
- Potency (JEG-3): inactive
- Potency (OV90): inactive
- Potency (PA-1): inactive
- Potency (Tov-21-G): inactive

SMILES: CCCCN(CCN(CCCC)C(=O)N1CCOCC1)C(=O)N1CCOCC1
- outcome (HACAT): inactive
- Potency (MCC-13): inactive
- Potency (MCC-26): inactive
- Potency (MKL-1): inactive
- Potency (WaGa): inactive
- Potency (C33A): inactive
- Potency (CAOV3): inactive
- Potency (CASKI): inactive
- Potency (Es-2): inactive
- Potency (HeLa): inactive
- Potency (Hek293T): inactive
- Potency (JEG-3): inactive
- Potency (OV90): inactive
- Potency (PA-1): inactive
- Potency (Tov-21-G): inactive

SMILES: CC(C)Cc1ccc(C(C)C(=O)OCc2ccccn2)cc1 (stereo not given)
- outcome (HACAT): inactive
- Potency (MCC-13): inactive
- Potency (MCC-26): inactive
- Potency (MKL-1): inactive
- Potency (UISO): inactive
- Potency (WaGa): inactive
- Potency (C33A): inactive
- Potency (CAOV3): inactive
- Potency (CASKI): inactive
- Potency (Es-2): inactive
- Potency (HeLa): inactive
- Potency (Hek293T): inactive
- Potency (JEG-3): inactive
- Potency (OV90): inactive
- Potency (PA-1): inactive
- Potency (SKOV3): inactive
- Potency (Tov-21-G): inactive

SMILES: CCCCCCOC(=O)NC(=N)c1ccc(NCc2nc3cc(C(=O)N(CCC(=O)OCC)c4ccccn4)ccc3n2C)cc1
- outcome (HACAT): inactive
- Potency (MCC-13): inactive
- Potency (MCC-26): inactive
- Potency (MKL-1): 8.41 µM (active)
- Potency (MKL-2): 15 µM (active)
- Potency (UISO): inactive
- Potency (C33A): inactive
- Potency (CAOV3): inactive
- Potency (CASKI): inactive
- Potency (HeLa): inactive
- Potency (JEG-3): inactive
- Potency (PA-1): inactive
- Potency (SKOV3): inactive
- Potency (Tov-21-G): inactive

SMILES: Nc1ccc([N+](=O)[O-])c(C(F)(F)F)c1
- outcome (HACAT): inactive
- Potency (MCC-13): inactive
- Potency (MCC-26): inactive
- Potency (MKL-1): inactive
- Potency (MKL-2): inactive
- Potency (UISO): inactive
- Potency (WaGa): inactive
- Potency (C33A): inactive
- Potency (CAOV3): inactive
- Potency (CASKI): inactive
- Potency (Es-2): inactive
- Potency (HeLa): inactive
- Potency (Hek293T): inactive
- Potency (JEG-3): inactive
- Potency (OV90): inactive
- Potency (PA-1): inactive
- Potency (Tov-21-G): inactive

SMILES: O=C(Oc1ccccc1)c1cccc(C(=O)Oc2ccccc2)c1
- outcome (HACAT): inactive [at 92 µM]
- Potency (MCC-13): inactive
- Potency (MCC-26): inactive
- Potency (MKL-1): inactive
- Potency (MKL-2): inactive
- Potency (UISO): inactive
- Potency (WaGa): inactive
- Potency (C33A): inactive
- Potency (CAOV3): inactive
- Potency (CASKI): inactive
- Potency (Es-2): inactive
- Potency (HeLa): inactive
- Potency (JEG-3): inactive
- Potency (OV90): inactive
- Potency (PA-1): inactive
- Potency (SKOV3): inactive
- Potency (Tov-21-G): inactive

SMILES: O=C1CCCc2c(O)cccc21
- outcome (HACAT): inactive
- Potency (MCC-13): inactive
- Potency (MCC-26): inactive
- Potency (MKL-1): inactive
- Potency (MKL-2): inactive
- Potency (UISO): inactive
- Potency (WaGa): inactive
- Potency (C33A): inactive
- Potency (CAOV3): inactive
- Potency (CASKI): inactive
- Potency (Es-2): inactive
- Potency (Hek293T): inactive
- Potency (JEG-3): inactive
- Potency (PA-1): inactive
- Potency (Tov-21-G): inactive

SMILES: COc1ccc2cc(C=O)ccc2c1
- outcome (HACAT): inactive
- Potency (MCC-13): inactive
- Potency (MCC-26): inactive
- Potency (MKL-1): inactive
- Potency (MKL-2): inactive
- Potency (UISO): inactive
- Potency (WaGa): inactive
- Potency (C33A): inactive
- Potency (CASKI): inactive
- Potency (Es-2): inactive
- Potency (HeLa): inactive
- Potency (Hek293T): inactive
- Potency (JEG-3): inactive
- Potency (OV90): inactive
- Potency (PA-1): inactive
- Potency (SKOV3): inactive
- Potency (Tov-21-G): inactive
